Experiment [1] is described as follows: qHTS assay to identify small molecule agonists of the hypoxia (HIF-1) signaling pathway - cell viability counter screen (AID 1224844; calls by dose curve; further: nearly all actives have a fitted effect of over 50% in size). In a few lines: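 Multiplexed with the HRE beta-lactamase assay, this viability read used CellTiter-Glo luminescence (30 min, RT) on HRE-bla ME-180 cells treated 17 hrs with compounds in 0.5% dialyzed FBS medium.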
The nature of experiment [2]: qHTS assay to identify small molecule agonists of H2AX (AID 1224845; active means well fitted activation curve with a large enough effect in the signal ratio in the repeat runs, not every such curve was filed as active; the % refers to the signal ratio). In a few lines:
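Wild-type CHO-K1 cells, plated overnight, exposed 3hr at 37C to 15 concentrations (0.76% DMSO final). Lysed, then HTRF anti-pH2AX (S139) cryptate and anti-H2AX-d2 antibodies, 24 hr room temperature; 665/620 nm emission read.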
A general note: Quantitative high-throughput screening tests each substance at several concentrations.

A short description of experiment [3]: qHTS assay to identify small molecule agonists of the hypoxia (HIF-1) signaling pathway (AID 1224846; active means well fitted activation curve with a large enough effect in the signal ratio in the repeat runs, not every such curve was filed as active; the % refers to the signal ratio). In a few lines:
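Hypoxia-pathway activation was scored as increased beta-lactamase from an HRE-controlled reporter in ME-180 cells; plated at 2,000 cells per well with 0.5% dialyzed FBS, they were exposed 17 hrs to compounds and then given CCF4-AM.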

Experiment [4] can be described thus: qHTS assay to identify small molecule agonists of H2AX - cell viability counter screen (AID 1224847; calls by dose curve; further: nearly all actives have a fitted effect of over 30% in size; further: potency means the concentration at half of the fitted maximal effect). Summed up: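 For this counter screen, overnight-attached CHO-K1 cells received test compounds (15 concentrations, 0.76% DMSO final); 3 hr later at 37C, CellTiter-Glo reagent was added and luminescence recorded after 30 min at room temperature.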
Experiment [5] in a line: qHTS RealTime-Glo MT Cell Viability Assay in HepG2 cells - 24 hour (AID 1224867). Further: nearly all actives have a fitted effect of over 50% in size. Summed up: (§1)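 Cells + NanoLuc/prosubstrate dispensed (600 cells/well) → 5 h at 37 C/5% CO2 → compounds in DMSO transferred → 40 h incubation at 37 C, luminescence read at 0, 8, 16, 24, 32, 40 h.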
Experiment [6] is described as follows: qHTS RealTime-Glo MT Cell Viability Assay in HEK293 cells - 32 hour (AID 1224868). Further: top concentration of the series differs between compounds; nearly all actives have a fitted effect of over 50% in size. In a few lines:
(§2)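 Tox21 10K qHTS, HEK293, 600 cells/well, RealTime-Glo reagent co-dispensed with cells; 5 h preincubation, compound by pintool, 37 C, luminescence at 0–40 h.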

The nature of experiment [7]: A CellTox Green Cytotoxicity Assay to monitor cytotoxicity in HEK293 cells - 0 hour (AID 1224869). Further: nearly all actives have a fitted effect of over 50% in size. In a few lines:
(§3)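 Seeding of HEK293 cells together with cytotoxicity dye preceded a 5 h incubation at 37 C/5% CO2. Test compounds in DMSO were then added and fluorescence monitored across 40 h.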

Experiment [8] is described as follows: qHTS RealTime-Glo MT Cell Viability Assay in HepG2 cells - 40 hour (AID 1224870). Further: nearly all actives have a fitted effect of over 50% in size. In a few lines: (§4)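 HepG2 cells (600/well) mixed with RealTime-Glo MT reagent, settled 5 h at 37 C/5% CO2 before compound addition. Nonlytic NanoLuc luminescence from viable-cell prosubstrate reduction read repeatedly during 40 h treatment at 37 C.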
Experiment [9] in a line: A CellTox Green Cytotoxicity Assay to monitor cytotoxicity in HEK293 cells - 40 hour (AID 1224871). Further: nearly all actives have a fitted effect of over 45% in size. Further: potency means the concentration at half of the fitted maximal effect. In a few lines: as §3
A short description of experiment [10]: qHTS RealTime-Glo MT Cell Viability Assay in HEK293 cells - 16 hour (AID 1224872). Summed up:
as §2

The nature of experiment [11]: qHTS RealTime-Glo MT Cell Viability Assay in HepG2 cells - 8 hour (AID 1224873). Further: nearly all actives have a fitted effect of over 55% in size. In a few lines: as §4
Experiment [12] is described as follows: A CellTox Green Cytotoxicity Assay to monitor cytotoxicity in HepG2 cells - 16 hour (AID 1224876). Further: nearly all actives have a fitted effect of over 45% in size. Summed up:
(§5)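 Nonlytic assay: viable cells exclude the dye, so fluorescence scales with cell death. HepG2 at 600 cells/well, compounds added after 5 h, signal read across 40 h.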

Experiment [13] is described as follows: qHTS RealTime-Glo MT Cell Viability Assay in HepG2 cells - 32 hour (AID 1224877). Further: nearly all actives have a fitted effect of over 55% in size. Summed up:
as §1

A short description of experiment [14]: A CellTox Green Cytotoxicity Assay to monitor cytotoxicity in HepG2 cells - 24 hour (AID 1224878). Further: nearly all actives have a fitted effect of over 45% in size. Further: potency means the concentration at half of the fitted maximal effect. In a few lines:
as §5

Experiment [15] in a line: A CellTox Green Cytotoxicity Assay to monitor cytotoxicity in HepG2 cells - 40 hour (AID 1224879). Further: nearly all actives have a fitted effect of over 40% in size. Further: potency means the concentration at half of the fitted maximal effect. Summed up:
as §5

The nature of experiment [16]: qHTS RealTime-Glo MT Cell Viability Assay in HEK293 cells - 0 hour (AID 1224880). Further: top concentration of the series differs between compounds; nearly all actives have a fitted effect of over 45% in size. In a few lines: (§6)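 Tox21 screen in HEK293 using RealTime-Glo MT chemistry, with cells and reagent co-dispensed. Luminescence proportional to viable cell number was captured at intervals during 40 h compound exposure at 37 C.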
Experiment [17] in a line: qHTS RealTime-Glo MT Cell Viability Assay in HEK293 cells - 40 hour (AID 1224874). Further: nearly all actives have a fitted effect of over 50% in size. Particulars: RealTime-Glo luminescence; max response: hits give low values. In a few lines: as §6
A short description of experiment [18]: A CellTox Green Cytotoxicity Assay to monitor cytotoxicity in HEK293 cells - 24 hour (AID 1224875). Summed up: as §3

A number with no mark means an inactive call. Inconclusive results are not listed. Calls of active or inactive are those of the source. Unless noted, the call rests on the fitted dose curve; in most records, active means well fitted curve in the direction sought with a large enough effect in the repeat runs; inconclusive means weak or mixed curves; inactive means no such curve, though single readings can be large; an effect the other way counts as inactive or inconclusive.
On the % scale 0 is the no-effect control and ±100 the full control effect.

In the case of `O=C=NC1CCC(CC2CCC(N=C=O)CC2)CC1` (stereo unspecified), the Potency entry in experiment [1], in experiment [2], in experiment [4], in experiment [5], in experiment [6] and in experiment [7] was “inactive” each time. In addition, the Potency result in experiment [8], in experiment [10], in experiment [11], in experiment [12], in [13] and in experiment [14] was “inactive” in each case. Also, the Potency entry in [15] and in experiment [16] was “inactive” throughout. The compound was classed as inactive in experiment [3]. For the same compound, the Potency in experiment [9] was 49 µM (active).

With `COCCO`, the Potency result in experiment [1], in [2], in experiment [4], in [5], in experiment [6] and in [7] was “inactive” throughout. Moreover, the Potency entry in [8], in [9], in experiment [10], in experiment [11], in experiment [12] and in experiment [13] was “inactive” throughout. Moreover, the Potency result in experiment [14] and in [15] was “inactive” throughout. For the same compound, in experiment [3], the compound was classed as inactive. The max response in experiment [17] was 11.8%.

`CC(C)CCCC(C)CCO` (stereo unspecified): the Potency result in experiment [1], in [2], in experiment [4], in experiment [5], in [6] and in experiment [7] was “inactive” in each case. The Potency result in experiment [8], in experiment [9], in experiment [10], in experiment [11], in [18] and in [13] was “inactive” throughout. Moreover, the Potency result in experiment [15] and in experiment [16] was “inactive” each time. Further, in [3], the compound was called inactive. In experiment [17], the max response is 14.4%.

Turning to `CC1(C)[C@H]2CC[C@]1(C)[C@H](O)C2`, the Potency entry in experiment [1], in [2], in [5], in experiment [6], in experiment [7] and in experiment [8] was “inactive” throughout. The Potency entry in experiment [9], in experiment [10], in experiment [12], in experiment [13], in experiment [14] and in experiment [15] was “inactive” throughout. For the same compound, the Potency entry in experiment [16] was “inactive”. For the same compound, in experiment [3], the compound was called inactive. In addition, the Potency in [4] was 1.6 µM (active). The max response in experiment [17] is -5.57%.

For the compound `Cc1cccc(C(C)(C)C)c1O`, the Potency entry in experiment [1], in experiment [2], in experiment [5], in [6], in experiment [7] and in [8] was “inactive” throughout. Also, the Potency entry in experiment [10], in experiment [11], in experiment [13], in experiment [14] and in experiment [16] was “inactive” in each case. Moreover, the compound was classed as inactive in experiment [3]. In addition, in experiment [17], the max response is -2.49%.

With `COC(=O)CSc1cc(N=c2sc(=O)n3n2CCCC3)c(F)cc1Cl`, the Potency entry in [1], in [2], in [4], in experiment [5], in experiment [6] and in experiment [7] was “inactive” each time. For the same compound, the Potency entry in experiment [8], in experiment [9], in experiment [10], in [11], in experiment [12] and in experiment [13] was “inactive” each time. Also, the Potency entry in experiment [14], in [15] and in [16] was “inactive” each time. For the same compound, the call in experiment [3] was inactive. For the same compound, the max response in experiment [17] is 3.98%.

For the compound `CCCCCc1ccc(N)cc1`, the Potency result in [1], in [2], in [5], in experiment [6], in [7] and in experiment [8] was “inactive” each time. The Potency result in experiment [10], in experiment [11], in experiment [13] and in [16] was “inactive” each time. In experiment [3], the result was inactive. For the same compound, the Potency in [9], in experiment [14] and in experiment [15] was 49 µM (active) throughout. Moreover, the max response in experiment [17] is -15.3%.

For the compound `Cc1c(Cn2ccnc2)c2ccccc2n1CCC(=O)O`, the Potency entry in experiment [1], in [2], in experiment [4], in experiment [5], in [6] and in experiment [7] was “inactive” in each case. Moreover, the Potency entry in experiment [8], in experiment [9], in experiment [10], in [18], in experiment [12] and in experiment [13] was “inactive” throughout. Further, the Potency result in experiment [14], in [15] and in experiment [16] was “inactive” throughout. In addition, the compound was called inactive in experiment [3]. The max response in [17] is 4.63%.

Values taken from PubChem BioAssay (Tox21).
